Results as given in PubChem BioAssay (NCI).
Compounds without any hit were thinned out: in the full panel of roughly 83,000, 20% have a hit.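 Results are percent growth after 48 hours of single-concentration exposure. 100 means growth as in untreated cells, lower positive values show inhibition; negative values down to -100 show cell death.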 Values without a mark were called inactive. Calls of active or inactive are those of the source. The calls were made as follows: active = growth percent below 10; inactive = the rest.

Columns and labels:
Experiment in all cases: NCI-60 one-dose screen, 48 h (100 = growth as untreated, 0 = no growth, -100 = all killed)
Conditions in all cases: 10 µM
[1] = system: HT29 colon
[2] = system: SNB-75 CNS
[3] = system: SNB-19 CNS
[4] = system: U251 CNS
[5] = system: PC-3 prostate
[6] = system: SK-MEL-5 melanoma
[7] = system: UACC-62 melanoma
[8] = system: LOX IMVI melanoma
[9] = system: SK-MEL-2 melanoma
[10] = system: EKVX NSCLC
[11] = system: SN12C renal
[12] = system: UO-31 renal
[13] = system: TK-10 renal
[14] = system: ACHN renal
[15] = system: CAKI-1 renal
[16] = system: CCRF-CEM leukemia
[17] = system: MOLT-4 leukemia
[18] = system: SR leukemia
[19] = system: A498 renal
[20] = system: SK-MEL-28 melanoma

| Compound | growth [1] | growth [2] | growth [3] | growth [4] | growth [5] | growth [6] | growth [7] | growth [8] | growth [9] | growth [10] | growth [11] | growth [12] | growth [13] | growth [14] | growth [15] | growth [16] | growth [17] | growth [18] | growth [19] | growth [20] |
| --- | --- | --- | --- | --- | --- | --- | --- | --- | --- | --- | --- | --- | --- | --- | --- | --- | --- | --- | --- | --- |
| Cc1cc(O)c(C(C)(C)C)cc1Sc1cc(C(C)(C)C)c(O)cc1C | 97.1% | 54.2% | 81% | 60% | 22.5% | 33.7% | 16.3% | 63.9% | 72.6% | 40.7% | 58.2% | 37.5% | 81% | 60.7% | 32.3% | 18.2% | 1.49% (active) | -33.1% (active) |  |  |
| Nc1ncn(C2OC(CO)C(O)C2O)c(=O)n1 (stereo not drawn) | 6.45% (active) | -32.7% (active) | 17.2% | 5.19% (active) | -30.7% (active) | 25.5% | -8.83% (active) | -33.7% (active) | -21.2% (active) | 44.9% | 17.4% | 0.167% (active) | 4.79% (active) | -21.7% (active) | -2.03% (active) | -7.84% (active) | 0.695% (active) | -1.52% (active) | 19% |  |
| Clc1cc2c(c(CSc3nc4ccccc4n4cccc34)c1)OCOC2 | 88.3% | 62% | 107% | 85.9% | 60.5% | 83.7% | 112% | 87.5% |  |  | 81.5% | 74% | 79.4% | 87.9% |  | 93.7% | 94.8% | 29.2% | 102% | 92.8% |
| C/C(N)=C(\C#N)C(=O)c1ccccc1 | 105% | 93.1% | 107% | 98.2% | 98.2% | 99.5% | 109% | 99.8% |  |  | 106% | 86.4% | 106% | 105% | 107% | 102% | 110% | 112% |  | 108% |
| COC(=O)[C@@H]1[C@H](O)[C@H](C)[C@H](O)[C@@](C)(O)/C=C\C=C(C)C(=O)Nc2c(C)c(OC(C)=O)c3c(c2O)C(=O)C(C)=C2OCOC(=C23)C(C)=C[C@@](C)(O)[C@H](O)[C@@H](C)[C@H]1OC(C)=O | 111% | 81.9% | 112% | 104% | 22% | 98% | 97.8% | 104% | 117% | 108% | 108% | 88.7% | 126% | 110% | 100% | 111% | 95.6% | 92.1% | 120% |  |
| CCN(CCCCCCCCCCN1CC(=O)N(CCCCCCCCCCN(CC)Cc2ccccc2OC)CC1=O)Cc1ccccc1OC | -57.8% (active) | -15.7% (active) | -20% (active) | -71.1% (active) | -40.9% (active) | -100% (active) | -80.5% (active) | -86.6% (active) | -60.6% (active) | -0.258% (active) | 9.4% (active) | -74.8% (active) | 10.1% | 3.48% (active) | -12.8% (active) | -25.5% (active) | -32.7% (active) | -61.3% (active) |  |  |
| COc1ccc(N=C2C(=Nc3ccc(OC)cc3)N(c3ccc(N(C)C)cc3)C(=S)N2c2ccc(OC)cc2)cc1 | 84% | 8.69% (active) | 75.1% | 49.3% | 52.5% | 84.8% | 98.2% | 86.3% | 90.7% | 90.1% | 106% | 16.3% | 95.1% | 81.6% | 53.3% | 52% | 10.8% | 46.3% | 71.1% |  |
| COc1cc(/C(=C2/O[C@@H]([C@H]3COC(C)(C)O3)[C@H]3OC(C)(C)O[C@@H]23)c2ccc3ccccc3c2)cc(OC)c1OC | 41% | 41.1% | 29% | 18% | 27% | 38.3% | 46.5% | 46.4% | -49.7% (active) | 53.7% | 24.8% | 46.8% | 22.7% | 0.857% (active) | 38.7% | 82.2% | 62.4% | 51.4% |  |  |
| COc1cc(C(=C2O[C@@H]([C@H]3COC(C)(C)O3)[C@H]3OC(C)(C)O[C@@H]23)c2cc(OC)c(OC)c(OC)c2)cc(OC)c1OC | 114% | 99.8% | 109% | 107% | 90% | 105% | 100% | 99.1% | 158% | 98.5% | 92.9% | 95.8% | 111% | 99.8% | 107% | 103% | 99.8% | 90.6% |  |  |
